From PubChem BioAssay (Tox21)
Results filed as inconclusive are left out. Active and inactive are the calls of the source. Calls come from the whole dose curve; as a rule, active = well fitted curve in the direction sought with a large enough effect in the repeat runs; inconclusive = weak or mixed curves; inactive = no such curve, though single readings can be large; an effect the other way counts as inactive or inconclusive.

Columns and labels:
[1] = A CellTox Green Cytotoxicity Assay to monitor cytotoxicity in HEK293 cells - 24 hour (AID 1224875); note: nearly all actives have a fitted effect of over 45% in size; note: potency is the fitted concentration of half-maximal effect; for activity change: series mostly up to about 77 µM
Outline: (§1)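 Read-out: fluorescence of a cell-impermeant cyanine dye staining DNA of dead cells, proportional to cytotoxicity. HEK293, 600 cells/well with reagent, compound (23 nL DMSO) added after 5 h; reads at 0, 8, 16, 24, 32, 40 h.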

[2] = A CellTox Green Cytotoxicity Assay to monitor cytotoxicity in HepG2 cells - 16 hour (AID 1224876); note: nearly all actives have a fitted effect of over 45% in size; note: potency is the fitted concentration of half-maximal effect
Outline: (§2)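 HepG2, 600 cells/well premixed w/ CellTox Green; 5 h settle, 37 C/5% CO2; pintool cpd add (DMSO); 37 C, 40 h; fluorescence read at 0, 8, 16, 24, 32, 40 h.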

[3] = qHTS RealTime-Glo MT Cell Viability Assay in HepG2 cells - 32 hour (AID 1224877); note: nearly all actives have a fitted effect of over 55% in size; note: potency is the fitted concentration of half-maximal effect
Outline: (§3)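 Viability was tracked continuously by NanoLuc luminescence from prosubstrate reduced by living HepG2 cells, at successive time points over 40 h of compound exposure. Cells with reagent were preincubated 5 h at 37 °C before compound addition.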

[4] = A CellTox Green Cytotoxicity Assay to monitor cytotoxicity in HepG2 cells - 24 hour (AID 1224878); note: nearly all actives have a fitted effect of over 45% in size; note: potency is the fitted concentration of half-maximal effect
Outline: as §2

[5] = A CellTox Green Cytotoxicity Assay to monitor cytotoxicity in HepG2 cells - 40 hour (AID 1224879); note: nearly all actives have a fitted effect of over 40% in size; note: potency is the fitted concentration of half-maximal effect
Outline: as §2

[6] = qHTS RealTime-Glo MT Cell Viability Assay in HEK293 cells - 0 hour (AID 1224880); note: top concentration of the series differs between compounds; nearly all actives have a fitted effect of over 45% in size
Outline: (§4)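 Luminescence readout at each listed time point; HEK293, 600 cells/well, RealTime-Glo MT reagent added with cells; compounds pinned (23 nL in DMSO) after 5 h at 37 C; continuous culture at 37 C.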

[7] = A CellTox Green Cytotoxicity Assay to monitor cytotoxicity in HEK293 cells - 32 hour (AID 1224881); note: nearly all actives have a fitted effect of over 40% in size; note: potency is the fitted concentration of half-maximal effect
Outline: as §1

[8] = A CellTox Green Cytotoxicity Assay to monitor cytotoxicity in HepG2 cells - 0 hour (AID 1224882); note: nearly all actives have a fitted effect of over 35% in size
Outline: as §2

[9] = A CellTox Green Cytotoxicity Assay to monitor cytotoxicity in HepG2 cells - 32 hour (AID 1224883); note: nearly all actives have a fitted effect of over 50% in size; note: potency is the fitted concentration of half-maximal effect
Outline: as §2

[10] = A CellTox Green Cytotoxicity Assay to monitor cytotoxicity in HEK293 cells - 8 hour (AID 1224884); note: nearly all actives have a fitted effect of over 35% in size
Outline: as §1

[11] = qHTS RealTime-Glo MT Cell Viability Assay in HepG2 cells - 16 hour (AID 1224885); note: nearly all actives have a fitted effect of over 50% in size; note: potency is the fitted concentration of half-maximal effect
Outline: as §3

[12] = qHTS RealTime-Glo MT Cell Viability Assay in HEK293 cells - 24 hour (AID 1224886); note: nearly all actives have a fitted effect of over 50% in size; note: potency is the fitted concentration of half-maximal effect; for activity change, negative = cytotoxicity: top concentration of the series differs between compounds
Outline: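 Viability tracked continuously by luminescence as live cells reduce a prosubstrate for NanoLuc; HEK293 cells preincubated 5 h, compound-treated at 37 C, and read at 0, 8, 16, 24, 32 and 40 h.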

[13] = qHTS RealTime-Glo MT Cell Viability Assay in HEK293 cells - 8 hour (AID 1224887); note: nearly all actives have a fitted effect of over 50% in size; note: potency is the fitted concentration of half-maximal effect; for activity change, negative = cytotoxicity: top concentration of the series differs between compounds
Outline: as §4

[14] = A CellTox Green Cytotoxicity Assay to monitor cytotoxicity in HepG2 cells - 8 hour (AID 1224890); note: nearly all actives have a fitted effect of over 45% in size
Outline: as §2

[15] = qHTS assay to identify small molecule antagonists of the estrogen receptor alpha (ER-alpha) signaling pathway using the BG1 cell line in the presence of 0.1 nM 17-beta-estradiol - cell viability counter screen (AID 1259241); note: nearly all actives have a fitted effect of over 40% in size
Outline: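 VM7Luc4E2 cells (endogenous ER-alpha, 4×ERE-luciferase), hormone-starved 5 days in charcoal-stripped FBS, were treated with compounds plus 0.1 nM 17beta-estradiol for 22 hr at 37C; viability read in same wells as CellTiter-Fluor live-cell protease fluorescence.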

[16] = qHTS assay to identify small molecule antagonists of the androgen receptor (AR) signaling pathway using the MDA cell line in the presence of 0.5 nM R1881 - cell viability counter screen (AID 1259242); note: nearly all actives have a fitted effect of over 45% in size
Outline: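 Live-cell protease fluorescence, CellTiter-Fluor, 30 min at 37C. Cells: MDA-kb2, 3,000/well, preincubated 5 hr. Compounds plus 0.5 nM R1881 final, 16 hr, 37C, 0% CO2.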

[17] = biological target: Androgen receptor (Homo sapiens) (UniProt P10275); test: qHTS assay to identify small molecule antagonists of the androgen receptor (AR) signaling pathway using the MDA cell line in the presence of 0.5 nM R1881 (AID 1259243); note: nearly all actives have a fitted effect of over 50% in size
Sequence of Androgen receptor (Homo sapiens) (P10275 whole entry, looked up): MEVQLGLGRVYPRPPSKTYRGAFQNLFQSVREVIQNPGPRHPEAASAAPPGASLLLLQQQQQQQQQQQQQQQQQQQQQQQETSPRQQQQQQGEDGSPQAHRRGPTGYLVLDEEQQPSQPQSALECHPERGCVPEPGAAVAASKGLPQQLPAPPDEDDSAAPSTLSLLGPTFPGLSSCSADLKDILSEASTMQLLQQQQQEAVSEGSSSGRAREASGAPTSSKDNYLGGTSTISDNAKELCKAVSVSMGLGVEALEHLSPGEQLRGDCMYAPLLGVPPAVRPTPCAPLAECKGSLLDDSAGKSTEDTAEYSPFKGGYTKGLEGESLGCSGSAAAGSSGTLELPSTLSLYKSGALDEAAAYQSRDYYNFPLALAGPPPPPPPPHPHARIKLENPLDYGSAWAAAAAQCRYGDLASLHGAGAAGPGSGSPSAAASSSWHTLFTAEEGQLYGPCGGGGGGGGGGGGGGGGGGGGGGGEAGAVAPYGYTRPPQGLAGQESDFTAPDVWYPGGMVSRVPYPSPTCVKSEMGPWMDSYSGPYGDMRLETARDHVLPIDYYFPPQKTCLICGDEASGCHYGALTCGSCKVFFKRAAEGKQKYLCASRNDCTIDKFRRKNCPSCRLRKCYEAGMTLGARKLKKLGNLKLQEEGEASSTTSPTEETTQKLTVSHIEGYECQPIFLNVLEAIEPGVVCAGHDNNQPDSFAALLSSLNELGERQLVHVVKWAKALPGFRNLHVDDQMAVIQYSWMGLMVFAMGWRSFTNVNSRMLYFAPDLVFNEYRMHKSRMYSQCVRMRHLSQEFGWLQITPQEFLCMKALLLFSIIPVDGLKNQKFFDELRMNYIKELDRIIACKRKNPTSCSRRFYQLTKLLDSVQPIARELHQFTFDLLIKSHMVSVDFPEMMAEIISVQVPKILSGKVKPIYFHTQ
Outline: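 MDA-kb2, MMTV-luc (AR/GR elements); 3,000 cells/well; cpd + 0.5 nM R1881 final; 16 hr 37C, 0% CO2; ONE-Glo 30 min RT; luminescence.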

[18] = biological target: Estrogen receptor (Homo sapiens) (UniProt P03372); test: qHTS assay to identify small molecule antagonists of the estrogen receptor alpha (ER-alpha) signaling pathway using the BG1 cell line in the presence of 0.1 nM 17-beta-estradiol (AID 1259244); note: nearly all actives have a fitted effect of over 50% in size
Sequence of Estrogen receptor (Homo sapiens) (P03372 whole entry, looked up): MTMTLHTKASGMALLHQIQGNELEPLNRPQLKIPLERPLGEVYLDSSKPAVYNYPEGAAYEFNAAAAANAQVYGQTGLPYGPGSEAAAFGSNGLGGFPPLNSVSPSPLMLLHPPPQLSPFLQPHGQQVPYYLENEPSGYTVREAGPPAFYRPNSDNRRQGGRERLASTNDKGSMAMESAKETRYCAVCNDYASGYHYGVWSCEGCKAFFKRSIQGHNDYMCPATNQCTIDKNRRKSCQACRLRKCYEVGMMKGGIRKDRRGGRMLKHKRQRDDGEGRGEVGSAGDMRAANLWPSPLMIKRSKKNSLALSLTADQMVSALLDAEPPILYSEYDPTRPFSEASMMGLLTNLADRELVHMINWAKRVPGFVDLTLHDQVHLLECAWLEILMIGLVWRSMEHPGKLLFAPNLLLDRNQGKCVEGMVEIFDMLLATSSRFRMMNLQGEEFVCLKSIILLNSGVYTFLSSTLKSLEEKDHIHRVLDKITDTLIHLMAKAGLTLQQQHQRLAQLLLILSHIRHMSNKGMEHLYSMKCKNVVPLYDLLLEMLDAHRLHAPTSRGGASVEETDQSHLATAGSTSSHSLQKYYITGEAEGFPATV
Outline: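 Luminescence after ONE-Glo (30 min, room temperature) measured ERE-luciferase activity in VM7Luc4E2 cells treated 22 h with compound and 0.1 nM final 17beta-estradiol as stimulator.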

[19] = A CellTox Green Cytotoxicity Assay to monitor cytotoxicity in HEK293 cells - 16 hour (AID 1224888); note: nearly all actives have a fitted effect of over 35% in size
Outline: as §1

[20] = qHTS RealTime-Glo MT Cell Viability Assay in HepG2 cells - 0 hour (AID 1224889); note: nearly all actives have a fitted effect of over 50% in size
Outline: as §3
% is set by controls: 0 for no effect and ±100 for the full control effect.

C/C=C/C(=O)C1=C(C)C=CCC1(C)C
inactive: Potency [1] | Potency [2] | Potency [3] | Potency [4] | Potency [5] | Potency [6] | Potency [7] | Potency [8] | Potency [9] | Potency [10] | Potency [11] | Potency [12] | Potency [13] | Potency [14] | Potency [15] | Potency [16] | Potency [17] | Potency [18]

O=C(O)CN(CCCN(CC(=O)O)CC(=O)O)CC(=O)O
inactive: activity change [1] 1.78% [at 15.8 µM, active compounds read high] | cytotoxicity increase [2] -15.6% [at 15.8 µM] | activity change, negative = cytotoxic [3] 7.15% [at 15.8 µM] | cytotoxicity [4] -12.4% [at 15.8 µM] | cytotoxicity increase [5] -13.1% [at 15.8 µM] | activity change, negative = cytotoxicity [6] -10.1% [at 15.8 µM] | cytotoxicity increase [7] 1.94% [at 15.8 µM] | cytotoxicity [8] -9.07% [at 15.8 µM] | cytotoxicity increase [9] -13.5% [at 15.8 µM] | cytotoxicity increase [10] -4.96% [at 15.8 µM] | activity change, negative = cytotoxic [11] -11.5% [at 15.8 µM] | activity change, negative = cytotoxicity [12] -9.03% [at 15.8 µM] | activity change, negative = cytotoxicity [13] -4.97% [at 15.8 µM] | activity change [19] 0.612% [at 15.8 µM, active compounds read high] | cytotoxicity increase [14] -1.45% [at 15.8 µM] | activity change, negative = cytotoxicity [15] 0.536% [at 19 µM] | viability change, negative = cytotoxic [16] 0.128% [at 19 µM] | activity, negative = inhibition [17] 1.14% [at 19 µM] | activity change, negative = inhibition [18] -0.399% [at 19 µM]

CC(C)(C)C1=CC(=O)C(C(C)(C)C)=CC1=O
inactive: Potency [1] | Potency [2] | Potency [3] | Potency [4] | Potency [5] | Potency [6] | Potency [7] | Potency [8] | Potency [9] | Potency [10] | Potency [11] | Potency [19] | Potency [14] | Potency [15] | Potency [16]

C=C(C)C1CCC(C)CC1O (configuration not stated)
inactive: Potency [1] | Potency [2] | Potency [3] | Potency [4] | Potency [5] | Potency [6] | Potency [7] | Potency [8] | Potency [9] | Potency [10] | Potency [11] | Potency [12] | Potency [13] | Potency [19] | Potency [14] | Potency [15] | Potency [16]

CC(C)C(=O)C(C)C
inactive: Potency [1] | Potency [2] | Potency [3] | Potency [4] | Potency [5] | Potency [7] | Potency [8] | Potency [9] | Potency [10] | Potency [11] | Potency [12] | Potency [13] | Potency [19] | Potency [20] | Potency [14] | Potency [15] | Potency [16] | Potency [17] | Potency [18]

Nc1ccc(F)c([N+](=O)[O-])c1
inactive: Potency [1] | Potency [2] | Potency [3] | Potency [4] | Potency [5] | Potency [7] | Potency [8] | Potency [9] | Potency [10] | Potency [11] | Potency [12] | Potency [13] | Potency [19] | Potency [20] | Potency [14] | Potency [15] | Potency [16] | Potency [18]

CC/C=C(\C)C=O
inactive: Potency [1] | Potency [2] | Potency [3] | Potency [4] | Potency [5] | Potency [6] | Potency [7] | Potency [8] | Potency [9] | Potency [10] | Potency [11] | Potency [12] | Potency [13] | Potency [19] | Potency [20] | Potency [14] | Potency [15] | Potency [16] | Potency [18]

CCNc1nc(NC(C)(C)C)nc(OC)n1
inactive: Potency [1] | Potency [2] | Potency [3] | Potency [4] | Potency [5] | Potency [6] | Potency [7] | Potency [8] | Potency [9] | Potency [10] | Potency [11] | Potency [19] | Potency [20] | Potency [14] | Potency [15] | Potency [16] | Potency [18]

Oc1ccc2c(c1)CCC2
inactive: Potency [1] | Potency [2] | Potency [3] | Potency [4] | Potency [5] | Potency [6] | Potency [7] | Potency [8] | Potency [9] | Potency [10] | Potency [11] | Potency [12] | Potency [13] | Potency [19] | Potency [20] | Potency [14] | Potency [15] | Potency [16] | Potency [17] | Potency [18]

C=CC(C)(C)O
inactive: Potency [1] | Potency [2] | Potency [3] | Potency [4] | Potency [5] | Potency [6] | Potency [7] | Potency [8] | Potency [9] | Potency [10] | Potency [11] | Potency [12] | Potency [13] | Potency [19] | Potency [20] | Potency [14] | Potency [16] | Potency [17] | Potency [18]

[Cl][Dy]([Cl])[Cl]
inactive: Potency [1] | Potency [2] | Potency [3] | Potency [4] | Potency [5] | Potency [6] | Potency [7] | Potency [8] | Potency [9] | Potency [11] | Potency [12] | Potency [13] | Potency [19] | Potency [20] | Potency [14] | Potency [15] | Potency [18]

COc1cccc(-c2ccc(/C=C\CN3CCCCCC3)cc2Cl)c1
active: Potency [1] 48.7 µM | Potency [2] 43.4 µM | Potency [3] 48.7 µM | Potency [4] 43.4 µM | Potency [5] 38.7 µM | Potency [7] 43.4 µM | Potency [9] 38.7 µM | Potency [11] 43.4 µM | Potency [12] 43.4 µM | Potency [13] 48.7 µM
inactive: Potency [8] | Potency [15]

c1ccc2c(c1)-c1ccc3ccc4cccc5cc-2c1c3c45
active: Potency [5] 9.52 µM
inactive: Potency [1] | Potency [2] | Potency [3] | Potency [6] | Potency [8] | Potency [11] | Potency [12] | Potency [13] | Potency [19] | Potency [20] | Potency [14]
